PubChem BioAssay AID1347155 (National Center for Advancing Translational Sciences (NCATS), 2019)
Values joined by “and” are separate entries in the source; they are usually repeats but may differ in a detail not shown here. Identical values can stand only once. Results filed as inconclusive are left out. Unmarked numbers belong to inactive results. Active and inactive are the calls of the source. Calls come from the whole dose curve; as a rule, active = well fitted inhibition curve with a large enough effect; inconclusive = small, poorly fitted or top-dose-only effect; inactive = no such curve, though single readings can be large or run the other way. *1 amine or outer side, *2 acyl side, *3 side chain or, on linkers, in order; H or OH if unused. Where a SMILES comes first, the peptide text is derived from it. Bridges are numbered along the chain shown (N, C = ends). Roman numbers before positions name the chains, in order. [ ]: non-standard residue; d: D form. ξ: configuration not given here. Actinocin(9to1) = Cc1c2oc3c(C)ccc(C(=O)[*:1])c3nc-2c(C(=O)[*:2])c(N)c1=O; aThr = C[C@H](O)[C@H](N)C(=O)O; NMeV = CN[C@H](C(=O)O)C(C)C; ξNMeV = CNC(C(=O)O)C(C)C; ξV = CC(C)C(N)C(=O)O; Sar = CNCC(=O)O

test system: Zika virus NS2B-NS3 protease (linked); assay: Optimization screen NINDS Rhodamine qHTS for Zika virus inhibitors: Linked NS2B-NS3 protease assay; conditions: fluorogenic rhodamine substrate; series mostly up to 105 µM; activity change, negative = inhibition: at the top concentration
From the text: Avindra Nath, Ph.D., National Institute of Neurological Disorders and Stroke (NINDS), Bethesda, MD
Radhakrishnan Padmanabhan, Ph.D., Georgetown University (GU), Washington D.C.
Zika Virus causes congenital defects, including microcephaly and is associated with Guillain-Barre syndrome, eningoencephalitis and myelitis in infected adult. […] Using a target-based approach, we hope to establish a screening paradigm to uncover novel, cell-active NS2B-NS3 protease (Zika Virus) specific inhibitors from NCATS' collection of small molecules using qHTS.
Four assay panel was created to identify potential Zika Virus inhibitors. Namely, (1) GU unlinked NS2B-NS3 AMC tagged protease qHTS, (2) GU unlinked NS2B-NS3 Rhodamine tagged protease qHTS, (3) NINDS linked NS2B-NS3 AMC tagged protease qHTS, (4) NINDS linked NS2B-NS3 Rhodamine tagged protease qHTS. Active compounds were re-acquired and re-screened to confirm inhibition. Inhibitors were further screened against various confirmatory and counterscreens in dose response format.
Early Translation Branch (ETB)
National Center for Advancing Translational Sciences (NCATS), Rockville, MD
National Institute of Health (NIH), Bethesda, Maryland
For the linked assay, Nath lab (NINDS) provided the purified linked NS2B-NS3 protease which is consists of hydrophilic domain of NS2B linked to the NS3 protease domain by a flexible (-GGGGSGGGG-) linker. Control compound aprotinin is obtained from Thermo Scientific (#78432; Waltham, Massachusetts). Rhodamine110 substrate ([N-Cbz]-Nle-Lys-Arg-Arg-Rhod110-Arg-Arg-Lys-Nle-[N-Cbz]) was purchased from either Genscript or Bachem.
1536-well Protease (Rhodamine110 Substrate) Assay:
Briefly, 3 microL of enzyme (25 nM final concentration), in assay buffer (10 mM Tris-HCl pH 8.0 with 0.01% Tween 20) were dispensed into a 1,536-well solid-bottom black plate (Greiner Bio One, Monroe, NC). Twenty-three nL of compounds (final concentration range 7.28 nM to 114 microM) or control Aprotinin (final concentration range 3.47 nM to 114 microM) were transferred via Wako Pin-tool (Wako Automation, Richmond, VA). Samples were incubated (room temperature, protected from light) for 15 minutes followed by a 1 microL Rhodamine110 substrate addition (1.5 microM final concentration). Plates were then immediately read on a ViewLux High-throughput CCD imager (PerkinElmer, Waltham, MA) equipped with FITC fluorescence optics (480(20) nm excitation, 540(25) nm emission), then incubated (room temperature, protected from light) for 15 minutes (~15% conversion). The change in fluorescence intensity over the 15-minute reaction period was normalized against no-inhibitor and no-enzyme controls and the resulting percent inhibition data were fitted to a 4-parameter Hill equation. Aprotinin was used as intraplate control.

Compound	Potency	activity change, negative = inhibition
CC(C)(C)CC(C)(C)c1ccc(OCCOCC[N+](C)(C)Cc2ccccc2)cc1	inactive	
CC1O[C@@H](O[C@@H]2C(O)C[C@H](O[C@@H]3C(O)C[C@@H](OC4CC[C@@]5(C)C6CC(O)[C@@]7(C)C(C8=CC(=O)OC8)CC[C@@]7(O)C6CC[C@@H]5C4)OC3C)OC2C)CC(O)[C@H]1O (stereo not given in full)		9.11%
CCC(CC)(NC(=O)C(C)C)C(=O)N[C@@H](CCCN=C(N)N)C(=O)NC1(C(=O)NC(c2ccc(F)cc2)c2ccc(F)cc2)CCCC1		1.29%
CNC(=O)c1cc(Oc2ccc(NC(=O)Nc3ccc(Cl)c(C(F)(F)F)c3)cc2)ccn1	16 µM (active)	
CCCCCCCCc1ccc(CCC(N)(CO)CO)cc1	55.5 µM (active)	
CC[C@@H](C)[C@H]1O[C@]2(CC[C@H]1C)C[C@@H]1C[C@@H](CC=C(C)[C@@H](O[C@H]3C[C@H](OC)[C@@H](O[C@H]4C[C@H](OC)[C@@H](O)[C@H](C)O4)[C@H](C)O3)[C@@H](C)C=CC=C3CO[C@@H]4[C@H](O)C(C)=C[C@@H](C(=O)O1)[C@]34O)O2	39.3 µM (active)	
O=C(Nc1ccc([N+](=O)[O-])cc1Cl)c1cc(Cl)ccc1O	9.87 µM (active)	
CCOc1ccc(C2C(=O)N(C3CCCCC3)CC(=O)N2Cc2ccc(F)cc2)cc1OC (stereo not given)		-2.05%
CO[C@H]1C[C@@H](O[C@@H]2/C(C)=C/C[C@@H]3C[C@@H](C[C@]4(CC[C@H](C)[C@@H](C5CCCCC5)O4)O3)OC(=O)[C@@H]3C=C(C)/C(=N/O)[C@H]4OC/C(=C\C=C\[C@@H]2C)[C@]43O)O[C@@H](C)[C@H]1O	24.8 µM (active)	
Cc1c2oc3c(C)ccc(C(=O)N[C@@H]4C(=O)N[C@@H](C(C)C)C(=O)N5CCC[C@@H]5C(=O)N(C)CC(=O)N(C)[C@@H](C(C)C)C(=O)O[C@H]4C)c3nc-2c(C(=O)N[C@@H]2C(=O)N[C@@H](C(C)C)C(=O)N3CCC[C@@H]3C(=O)N(C)CC(=O)N(C)[C@@H](C(C)C)C(=O)O[C@H]2C)c(N)c1=O (I: [aThr]V[dP][Sar][NMeV] / II: [aThr]V[dP][Sar][NMeV]; ester I:1-I:C, II:1-II:C; linker I:N-II:N via Actinocin(9to1))		-4.07%
Cc1c2oc3c(C)ccc(C(=O)N[C@@H]4C(=O)N[C@H](C(C)C)C(=O)N5CCC[C@H]5C(=O)N(C)CC(=O)N(C)[C@@H](C(C)C)C(=O)O[C@@H]4C)c3nc-2c(C(=O)N[C@@H]2C(=O)N[C@H](C(C)C)C(=O)N3CCC[C@H]3C(=O)N(C)CC(=O)N(C)[C@@H](C(C)C)C(=O)O[C@@H]2C)c(N)c1=O (I: T[dV]P[Sar][NMeV] / II: T[dV]P[Sar][NMeV]; ester I:1-I:C, II:1-II:C; linker I:N-II:N via Actinocin(9to1))	inactive	
CC(C)C[C@@H](NC(=O)[C@H](Cc1ccccc1)NC(=O)c1cnccn1)B(O)O		-11.7% [at 228 µM]
Nc1nc(=S)c2[nH]cnc2[nH]1	inactive	
O=C1c2c(O)ccc([N+](=O)[O-])c2C(=O)c2c([N+](=O)[O-])ccc(O)c21	12.7 µM (active) and 6.39 µM (active)	
CCc1nc(N)nc(N)c1-c1ccc(Cl)cc1	inactive	
C[S+](CC[C@H](N)C(=O)O)C[C@H]1O[C@@H](n2cnc3c(N)ncnc32)[C@H](O)[C@H]1O (stereo not given in full)		-26.9%
COc1c(C)c2c(c(O)c1C/C=C(\C)CCC(=O)OCCN1CCOCC1)C(=O)OC2		20.5%
OC(c1cc(C(F)(F)F)nc2c(C(F)(F)F)cccc12)C1CCCCN1 (stereo not given)		6.78%
NC(=O)C(=O)O		6.13%
CC=CCC(C)C(O)C1C(=O)NC(CC)C(=O)N(C)CC(=O)N(C)C(CC(C)C)C(=O)NC(C(C)C)C(=O)N(C)C(CC(C)C)C(=O)NC(C)C(=O)NC(C)C(=O)N(C)C(CC(C)C)C(=O)N(C)C(CC(C)C)C(=O)N(C)C(C(C)C)C(=O)N1C (stereo not given)		23.1%

Compound	Potency	activity change, negative = inhibition
C[C@H]1O[C@@H](O[C@H]2[C@@H](O)C[C@H](O[C@H]3[C@@H](O)C[C@H](O[C@H]4CC[C@@]5(C)[C@H](CC[C@@H]6[C@@H]5C[C@@H](O)[C@]5(C)[C@@H](C7=CC(=O)OC7)CC[C@]65O)C4)O[C@@H]3C)O[C@@H]2C)C[C@H](O)[C@@H]1O		-1.02% [at 228 µM]
CCCCOc1ccc(C2C(=O)N(C3CCCCC3)CC(=O)N2C2CCCCC2)cc1 (stereo not given)		1.48%
Cn1cnc([N+](=O)[O-])c1Sc1ncnc2nc[nH]c12	inactive	
CO[C@H]1C[C@H](O[C@@H]2/C(C)=C/C[C@@H]3C[C@@H](C[C@]4(CC[C@H](C)[C@@H](C5CCCCC5)O4)O3)OC(=O)[C@@H]3C=C(C)/C(=N/O)[C@H]4OC/C(=C\C=C\[C@@H]2C)[C@]43O)O[C@@H](C)[C@@H]1O		-47.8%
O=c1cc(-c2ccccc2)oc2cc(O)c(O)c(O)c12	4.94 µM (active)	
CC(C)C[C@H](NC(=O)[C@H](Cc1ccccc1)NC(=O)c1cnccn1)B(O)O		-2.87%
CC(=O)Nc1ccc([C@H](C)C(=O)Nc2ncc(C(C)C)s2)cc1		1.33%
S=c1nc[nH]c2nc[nH]c12	inactive	
Nc1ncnc2c1ncn2[C@@H]1O[C@H](C[C@@H](N)CC[C@H](N)C(=O)O)[C@@H](O)[C@H]1O		3.64%
Oc1cc2ccccc2c2ccccc12	63.9 µM (active)	
C[C@H]1O[C@@H](O[C@H]2CC[C@@]3(C)[C@H](CC[C@@H]4[C@@H]3C[C@@H](O)[C@]3(C)[C@@H](C5=CC(=O)OC5)CC[C@]43O)C2)C[C@H](O)[C@@H]1O[C@H]1C[C@H](O)[C@H](O[C@H]2C[C@H](O)[C@H](O[C@@H]3O[C@H](CO)[C@@H](O)[C@H](O)[C@H]3O)[C@@H](C)O2)[C@@H](C)O1		6.52%
C[C@H]1O[C@@H](O[C@H]2[C@@H](O)C[C@H](O[C@H]3[C@@H](O)C[C@H](O[C@H]4CC[C@]5(C)C6C[C@@H](O)[C@]7(C)[C@@H](C8=CC(=O)OC8)CC[C@]7(O)C6CC[C@@H]5C4)O[C@@H]3C)O[C@@H]2C)C[C@H](O)[C@@H]1O (stereo not given in full)		1.78%
CC[C@@H]1O[C@]2(C=C[C@@H]1C)C[C@H]1C[C@H](CC=C(C)[C@@H](O[C@@H]3C[C@H](OC)[C@H](O[C@@H]4C[C@H](OC)[C@H](O)[C@H](C)O4)[C@H](C)O3)[C@@H](C)C=CC=C3CO[C@@H]4[C@@H](O)C(C)=C[C@@H](C(=O)O1)[C@]34O)O2		24.5% [at 48 µM]
O[C@@H](c1cc(C(F)(F)F)nc2c(C(F)(F)F)cccc12)[C@H]1CCCCN1		10.6%
N[C@H](C(=O)O)c1ccc(O)cc1		-5.22%
CC1OC(OC2C(O)CC(OC3C(O)CC(OC4CCC5(C)C(CCC6C5CC(O)C5(C)C(C7=CC(=O)OC7)CCC65O)C4)OC3C)OC2C)CC(O)C1O (stereo not given)		8.89% [at 228 µM]
CCOc1ccc(C2C(=O)N(C3CCCCCC3)CC(=O)N2CCc2ccc(Cl)cc2)cc1OC (stereo not given)		8.87%
COc1c2occc2cc2ccc(=O)oc12		-34.5%
Nc1ccn([C@@H]2O[C@H](CO)[C@@H](O)C2(F)F)c(=O)n1		-14.2% [at 228 µM]
Cc1c2oc3c(C)ccc(C(=O)N[C@@H]4C(=O)NC(C(C)C)C(=O)N5CCC[C@H]5C(=O)N(C)CC(=O)N(C)C(C(C)C)C(=O)O[C@@H]4C)c3nc-2c(C(=O)N[C@@H]2C(=O)NC(C(C)C)C(=O)N3CCC[C@H]3C(=O)N(C)CC(=O)N(C)C(C(C)C)C(=O)O[C@@H]2C)c(N)c1=O (stereo not given in full) (I: T[ξV]P[Sar][ξNMeV] / II: T[ξV]P[Sar][ξNMeV]; ester I:1-I:C, II:1-II:C; linker I:N-II:N via Actinocin(9to1))		8.56%
